The text below walks through data of PubChem BioAssay.

“And” between values parts separate entries of the source, which are not always exact repeats. Equal entries are not always repeated. The source made the active and inactive calls.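 How the source made its calls, unless noted: active means compounds whose cell count with miR-34 switched on is under 0.7 times the count with it off; inactive means the rest.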

Assay [1] in a line: liver-stage malaria parasite growth inhibition, primary screen, cell-based, HepG2, luciferase luminescence, HepG2 viability (AID 624349; in the data active means parasite load remaining mostly below about 12%, no sharp cut-off; inactive means mostly above about 10%;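 further: 100% = mean of DMSO negative control wells on the same plate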). To be noted: P. berghei liver stage in HepG2, luciferase luminescence, concentration not given here; parasite load remaining: stronger effect = lower value; viability: measured here: HepG2 viability without parasites.
Assay [2] can be described thus: sensitizers of A549 cells to miR-34 induction, primary screen, imaging, A549 dox-inducible miR-34, nuclei and caspase counts (AID 1347080). The settings on record: A549 miR-34 inducible, Hoechst nuclei count, 48 h.
The nature of assay [3]: hESC survival regulators, cell-based (AID 493140; call rule not given here;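 further: cells exposed to compounds for four days before counting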). The settings on record: human embryonic stem cell survival screen; stronger effect = higher value.
Setting [4] is: stronger effect = lower value, cell number ratio, induced over uninduced.
Setting [5] is: measured here: relative caspase fold change +Dox/-Dox.
Where [6] appears, read: measured here: total cells with miR-34 induction, stronger effect = lower value.
The mark [7] stands for this setting: measured here: total cells without miR-34 induction.

In general, viability refers to a read-out of living cells in per cent, often relative to untreated cells. On to `CCC1OC(=O)[C@H](C)C(=O)[C@H](C)[C@@H](OC2O[C@H](C)C[C@H](N(C)C)[C@H]2O)[C@](C)(OC)C[C@@H](C)C(=O)[C@H](C)[C@H]2N(CCCCn3cnc(-c4cccnc4)c3)C(=O)OC12C` (stereo partly specified), for which the parasite load remaining in assay [1] was 141% (inactive) and 312% (inactive). The viability in assay [1] is 91.8% and 96.9%. In addition, the fold change in assay [2] (setting [4]) was 0.904 (inactive); in assay [2] (setting [5]) it was 2.11. Further, the cell count stood at 11200 in assay [2] (setting [6]) and 12400 in assay [2] (setting [7]).

Regarding `CCCCCCCCCCCCCCCCCCOC[C@@H](O)COP(=O)([O-])OCC[N+](C)(C)C`, the survival in assay [3] was 71.2 (inactive). In addition, the fold change in assay [2] (setting [4]) is 0.968 (inactive); in assay [2] (setting [5]), 0.597. Moreover, the figures for the cell count in assay [2] (setting [6]) and in assay [2] (setting [7]) were 5980 and 6180, respectively.

With `COc1c2ccoc2nc2c(OC)c(OC[C@@H](O)C(C)(C)O)ccc12`, the parasite load remaining in assay [1] was 153% (inactive). Besides, the viability in assay [1] was found to be 90.5%. In addition, the results for the fold change in assay [2] (setting [4]) and in assay [2] (setting [5]) were 0.816 (inactive) and 1.39, respectively. The cell count was determined as 8040 in assay [2] (setting [6]) and 9850 in assay [2] (setting [7]).

With `CC[N+]1(C)[C@@H]2CC[C@H]1CC(OC(=O)[C@H]1CCC(C(=O)OC3C[C@H]4CC[C@@H](C3)[N+]4(C)CC)(c3ccccc3)c3ccccc31)C2` (stereo partly specified), the parasite load remaining in assay [1] was 96.6% (inactive). The viability in assay [1] turned out to be 101%. The fold change in assay [2] (setting [4]) was 0.889 (inactive); in assay [2] (setting [5]), 1.08. Moreover, the cell count in assay [2] (setting [6]) turned out to be 9010; in assay [2] (setting [7]), 10100.

Consider `CCCCCC(=O)/C=C/[C@H]1[C@H](O)CC(=O)[C@@H]1C/C=C\CCCC(=O)O`, for which the survival in assay [3] is 92.3 (inactive). Besides, the values for the fold change in assay [2] (setting [4]) and in assay [2] (setting [5]) were 0.973 (inactive) and 1.18, respectively. Moreover, the figures for the cell count in assay [2] (setting [6]) and in assay [2] (setting [7]) were 6130 and 6300, respectively.

In the case of `CN(C)c1ccc(O)c2c1CC1CC3[C@@H](N(C)C)C(=O)C(C(N)=O)=C(O)[C@]3(O)C(=O)C1=C2O` (stereo partly specified), the parasite load remaining in assay [1] was 53.7% (inactive). The viability in assay [1] stood at 42.6%. Further, the fold change in assay [2] (setting [4]) was 0.679 (active); in assay [2] (setting [5]), 1.3. Moreover, the cell count in assay [2] (setting [6]) is 3880; in assay [2] (setting [7]), 5720.

Regarding `CC(C)(C)n1nc(Cc2cccc3ccccc23)c2c(N)ncnc21`, the parasite load remaining in assay [1] was 40.9% (inactive). Moreover, in assay [1], the viability amounted to 75%. Besides, the fold change is 1.05 (inactive) in assay [2] (setting [4]) and 1.15 in assay [2] (setting [5]). Also, the cell count is 5260 in assay [2] (setting [6]) and 5010 in assay [2] (setting [7]).

`C=Cc1c(C)c2cc3nc(cc4[nH]c(cc5nc(cc1[nH]2)C(C)=C5CCC(=O)O)c(CCC(=O)O)c4C)[C@@]1(C)C3=CC=C(C(=O)OC)C1C(=O)OC` (stereo partly specified): the parasite load remaining in assay [1] was 82.4% (inactive). Moreover, the viability in assay [1] was 67.8%. The figures for the fold change in assay [2] (setting [4]) and in assay [2] (setting [5]) were 0.97 (inactive) and 1.04, respectively. For the same compound, the cell count in assay [2] (setting [6]) is 9050; in assay [2] (setting [7]) it was 9330.

With `CCCCCCCCCC(=O)OCC(CO)OC(=O)CCCCCCCCC` (stereo unspecified), the survival in assay [3] was 93.4 (inactive). The values for the fold change in assay [2] (setting [4]) and in assay [2] (setting [5]) were 1.02 (inactive) and 0.801, respectively. In addition, the cell count came to 4940 in assay [2] (setting [6]) and 4860 in assay [2] (setting [7]).

In the case of `CCCCC[C@H](O)/C=C/[C@@H]1[C@H](C/C=C\CCCC(=O)O)[C@@H](O)C[C@H]1O`, in assay [3], the survival was 105 (inactive). Further, the fold change in assay [2] (setting [4]) is 0.908 (inactive) and 0.973 (inactive); in assay [2] (setting [5]), 1.37 and 1.68. For the same compound, the cell count is 6000 and 5340 in assay [2] (setting [6]); 6610 and 5490 in assay [2] (setting [7]).

In the case of `O=C(O)C1(O)C[C@H](O)C(O)[C@@H](O)C1` (stereo partly specified), the parasite load remaining in assay [1] was 88.4% (inactive). Further, in assay [1], the viability worked out at 72.5%. The fold change in assay [2] (setting [4]) was 0.922 (inactive); in assay [2] (setting [5]), 0.931. For the same compound, the cell count in assay [2] (setting [6]) came to 8930; in assay [2] (setting [7]), 9680.

As to `C[C@H]1[C@H](C)CC[C@]2(C(=O)O[C@@H]3O[C@H](COC4O[C@H](CO)[C@@H](OC5O[C@@H](C)[C@H](O)[C@@H](O)[C@H]5O)[C@H](O)[C@H]4O)[C@@H](O)[C@H](O)[C@H]3O)CC[C@]3(C)C(=CC[C@@H]4[C@@]5(C)C[C@@H](O)[C@H](O)[C@@](C)(CO)C5CC[C@]43C)[C@H]12` (stereo partly specified), the parasite load remaining in assay [1] is 109% (inactive). The viability in assay [1] is 74.2%. For the same compound, the fold change in assay [2] (setting [4]) is 0.957 (inactive); in assay [2] (setting [5]), 0.577. Also, the figures for the cell count in assay [2] (setting [6]) and in assay [2] (setting [7]) were 8940 and 9340, respectively.

With `CCCCCCCCCCCCCCC[C@@H](O)[C@H](CO)NC(=O)CCCCCCC`, the survival in assay [3] is 84.9 (inactive). Also, the figures for the fold change in assay [2] (setting [4]) and in assay [2] (setting [5]) were 0.925 (inactive) and 1.41, respectively. The cell count in assay [2] (setting [6]) was found to be 5910; in assay [2] (setting [7]), 6390.

`CO[C@H]1C[C@H](O[C@H]2[C@H](C)[C@@H](OC3O[C@H](C)C[C@H](N(C)C)[C@H]3OC(C)=O)[C@@H](C)C[C@]3(CO3)C(=O)[C@H](C)[C@@H](OC(C)=O)[C@@H](C)[C@@H](C)OC(=O)[C@@H]2C)O[C@@H](C)[C@@H]1OC(C)=O` (stereo partly specified): in assay [1], the parasite load remaining is 45.4% (inactive) and 43.2% (inactive). For the same compound, the viability in assay [1] was 71.3% and 92%. The fold change in assay [2] (setting [4]) was 0.885 (inactive); in assay [2] (setting [5]) it was 2.77. Besides, the values for the cell count in assay [2] (setting [6]) and in assay [2] (setting [7]) were 11900 and 13400, respectively.

On to `CC1(C)S[C@@H]2[C@H](NC(=O)[C@H](N)c3ccccc3)C(=O)N2[C@H]1C(=O)OC1OC(=O)c2ccccc21` (stereo partly specified), for which, in assay [3], the survival is 7.92 (inactive). Further, the parasite load remaining in assay [1] was 114% (inactive). The viability in assay [1] came out at 77.4%. Besides, the fold change in assay [2] (setting [4]) is 0.95 (inactive); in assay [2] (setting [5]), 0.554. Further, the cell count was 8670 in assay [2] (setting [6]) and 9130 in assay [2] (setting [7]).

For the compound `CCCCCCCCCCCCCCC[C@@H](O)[C@@H](N)CO`, the survival in assay [3] is 56.7 (inactive). The fold change in assay [2] (setting [4]) was 0.968 (inactive); in assay [2] (setting [5]) it was 1.46. Further, the cell count is 5120 in assay [2] (setting [6]) and 5290 in assay [2] (setting [7]).
